Experimental data: PubChem BioAssay
Activity calls are given as the source filed them. No rule for the calls is given here.

Each compound was assayed against Pantothenate synthetase (Mycobacterium tuberculosis (strain ATCC 25618 / H37Rv)) (UniProt P9WIL5) (assay: Recombinant Mtb pantothenate synthetase (PanC) inhibitors, coupled enzyme, confirmatory (AID 375;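 also: 0% = full reaction with vehicle and 100% = no enzyme background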)). Conditions: coupled enzyme assay; at 10 µM, hits give high values.
Sequence of Pantothenate synthetase (Mycobacterium tuberculosis (strain ATCC 25618 / H37Rv)) (P9WIL5 whole entry, looked up): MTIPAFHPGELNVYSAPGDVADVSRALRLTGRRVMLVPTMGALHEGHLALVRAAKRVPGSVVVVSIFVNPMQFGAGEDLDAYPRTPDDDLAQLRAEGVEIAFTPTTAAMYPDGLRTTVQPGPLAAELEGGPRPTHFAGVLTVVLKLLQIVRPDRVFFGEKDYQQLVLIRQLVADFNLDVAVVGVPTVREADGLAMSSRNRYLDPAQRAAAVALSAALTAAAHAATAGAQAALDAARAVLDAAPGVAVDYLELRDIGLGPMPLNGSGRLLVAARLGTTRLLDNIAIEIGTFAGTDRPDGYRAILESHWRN
With `N#Cc1c(NC(=O)CSc2nnnn2C2CCCC2)sc2c1CCCC2` the inhibition was 7% (inactive).
For `O=C(CCCn1c(=O)c2sccc2n(Cc2ccc(F)cc2)c1=O)NCc1ccco1`, the inhibition was 1% (inactive).
With `O=C(CN1CCOCC1)N1CCN(C(=O)CN2CCOCC2)CC1` the inhibition was 6% (inactive).
For `COCCn1c(=O)[nH]c2cc(C(=O)N3CCN(Cc4ccc5c(c4)OCO5)CC3)ccc2c1=O`, the inhibition was 0% (inactive).
In the case of `CCN(CCCNC(=O)C1CCCN(S(=O)(=O)c2cnc[nH]2)C1)c1ccccc1` (centres undefined), the inhibition is reported as 1% (inactive).
`C=CCSC1=C(C#N)C(c2ccccc2OCC)CC(=O)N1` (centres undefined) was tested, and the inhibition was 0% (inactive).
With `CCOc1ccc(N2CC(C(=O)Nc3ccc(F)cc3F)CC2=O)cc1` (centres undefined) the inhibition was 6% (inactive).
In the case of `CCOc1ccc(NCCC(=O)c2ccc3c(c2)OCO3)cc1`, the inhibition is reported as 1% (inactive).
With `CC(=O)Nc1ccc(Oc2ccc3nc(C)[nH]c3c2)cc1` the inhibition was 0% (inactive).
For `Cc1nc2ccccc2c(=O)n1NC(=O)Nc1ccccc1`, the inhibition was 0% (inactive).
For `Cc1nn(C)c(C)c1S(=O)(=O)N1CCCC(C(=O)N2CCN(c3ccc(Cl)cc3)CC2)C1` (centres undefined), the inhibition was 0% (inactive).
In the case of `COC(=O)c1sc2ccccc2c1NC(=O)c1cccs1`, the inhibition is reported as 2% (inactive).
In the case of `CCOc1cc(C2NC(=O)N(C)C(C)=C2C(=O)OC)cc(Br)c1O` (centres undefined), the inhibition is reported as 0% (inactive).
In the case of `CCOC(=O)N1CCC(NC(=O)c2ccc3c(c2)N(CC)CCS3)CC1`, the inhibition is reported as 5% (inactive).
For `Cc1nc2sc(C(c3cccc(F)c3)N3CCN(C(=O)c4ccco4)CC3)c(O)n2n1` (centres undefined), the inhibition was 0% (inactive).
For `CC1(C)Cc2noc(N)c2C(C)(C)N1OC(=O)c1ccccc1`, the inhibition was 0% (inactive).
With `Cc1nc2ccccc2c2c1C(=O)N(CCC1=CCCCC1)C2=O` the inhibition was 9% (inactive).
For `CCOc1cc(N2CCOCC2)c(OCC)cc1NC(=O)COC(=O)CCc1c[nH]c2ccccc12`, the inhibition was 0% (inactive).
For `S=c1[nH]nc(COc2ccccc2)n1C1CCCCC1`, the inhibition was 0% (inactive).
`CCOC(=O)c1oc2ccccc2c1NC(=O)c1cccc(OC)c1OC` was tested, and the inhibition was 0% (inactive).
For `Cc1nc2ccccc2c(=O)n1/N=C/c1ccncc1`, the inhibition was 3% (inactive).
`CCc1nnc(NC(=O)CCC(=O)Nc2ccccc2)s1` was tested, and the inhibition was 4% (inactive).
In the case of `Cc1cc(C)c(C#N)c(SCc2[nH]nc3c2C(c2ccccc2)C(C#N)=C(N)O3)n1` (centres undefined), the inhibition is reported as 0% (inactive).
For `O=C(Nc1ccc(Cl)cc1C(=O)O)c1ccc2c(c1)C(=O)N(Cc1ccco1)C2=O`, the inhibition was 0% (inactive).
In the case of `O=C(c1ccc(CSCc2ccccc2F)o1)N1CCN(c2ccc(N3CCOCC3)nn2)CC1`, the inhibition is reported as 0% (inactive).
For `O=C(c1c(Cl)nc2sccn12)N(C(=O)c1c(Cl)nc2sccn12)c1ccc(Cl)cn1`, the inhibition was 0% (inactive).
With `COc1ccc(CNc2oc(COc3ccccc3Cl)nc2C#N)cc1` the inhibition was 0% (inactive).
With `CC1(C)CC(=O)C=C(NC2CCS(=O)(=O)C2)C1` (centres undefined) the inhibition was 0% (inactive).
For `Cc1cc(C(F)F)n2ncc(C(=O)NC3CCCCCC3)c2n1`, the inhibition was 0% (inactive).
With `CN1/C(=C\C(=O)C(F)F)C(C)(C)c2ccccc21` the inhibition was 0% (inactive).
`N=c1c(C(=O)NCc2ccc(F)cc2)cc2c(=O)n3ccccc3nc2n1CCCN1CCOCC1` was tested, and the inhibition was 0% (inactive).
For `CCCC(c1nnnn1Cc1ccc(OC)cc1)N1CCN(c2ccccc2OC)CC1` (centres undefined), the inhibition was 0% (inactive).
In the case of `CCN(CC)CCOC(=O)c1cccc(OC)c1`, the inhibition is reported as 0% (inactive).
`CCCCCCNS(=O)(=O)c1ccc(Cl)s1` was tested, and the inhibition was 2% (inactive).
For `O=C(OCC(=O)c1c[nH]c2ccccc12)C1=COCCO1`, the inhibition was 0% (inactive).
In the case of `CN1CCN(CC(=O)Nc2ccc(Cl)cc2Cl)CC1`, the inhibition is reported as 3% (inactive).
`O=C(CCNC(=O)Cn1ccc2ccccc2c1=O)NCCN1CCc2ccccc2C1` was tested, and the inhibition was 3% (inactive).
`CCCCN(C)C(=O)c1ccc(CS(=O)(=O)c2ccccc2C)o1` was tested, and the inhibition was 2% (inactive).
`O=c1cc(-c2ccco2)oc2ccc(Cl)cc12` was tested, and the inhibition was 1% (inactive).
